# According to PubChem BioAssay:
# Legend:
# [1] = target: Tumor necrosis factor receptor superfamily member 10B (Homo sapiens) (UniProt O14763); experiment: viability loss of caspase-8 NB7 cells with TRAIL – with/without TRAIL, luminescence panel, confirmation (AID 651596); conditions: NB7 neuroblastoma + caspase-8, TRAIL sensitization, NB7 Caspase-8, with TRAIL, mean of runs, at 10 µM, stronger effect = higher value
# [2] = as above; conditions: NB7 neuroblastoma + caspase-8, without TRAIL, NB7 Caspase-8, without TRAIL, mean of runs, at 10 µM
# Chain of Tumor necrosis factor receptor superfamily member 10B (Homo sapiens) (O14763 whole entry, looked up): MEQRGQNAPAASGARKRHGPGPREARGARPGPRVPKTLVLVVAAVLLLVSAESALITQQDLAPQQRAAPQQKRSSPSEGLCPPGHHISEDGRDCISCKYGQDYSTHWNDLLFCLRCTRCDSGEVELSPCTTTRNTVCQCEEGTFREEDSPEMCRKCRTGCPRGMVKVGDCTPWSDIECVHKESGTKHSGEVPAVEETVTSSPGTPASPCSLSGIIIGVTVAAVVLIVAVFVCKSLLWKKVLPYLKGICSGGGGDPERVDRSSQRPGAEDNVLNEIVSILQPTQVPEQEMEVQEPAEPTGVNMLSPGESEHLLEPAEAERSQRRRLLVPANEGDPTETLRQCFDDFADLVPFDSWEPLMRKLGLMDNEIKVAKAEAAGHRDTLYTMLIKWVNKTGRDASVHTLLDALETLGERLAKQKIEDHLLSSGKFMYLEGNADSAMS
SMILES,activity [1],activity [2]
CCOC(=O)C1CCN(C(=O)C2c3ccccc3C(=O)N(C)C2c2ccc(OC)cc2)CC1 (stereo unspecified),66.1%,60.9%
O=C(NO)c1cc(OCC(F)(F)F)ccc1OCC(F)(F)F,51.1%,71.4%
CCOC(=O)c1cc([N+](=O)[O-])cc([N+](=O)[O-])c1Sc1ncnc2nc[nH]c12,51.5%,71.2%
Fc1ccccc1-c1ccc(/C=N/Nc2nc3ccccc3[nH]2)o1,82.7%,79.2%
O=C(Nc1cc(C(F)(F)F)cc(C(F)(F)F)c1)Nc1cnn(-c2ccc([N+](=O)[O-])cc2)c1C(F)(F)F,74.2%,63%
Nc1ccc(C(=O)Nc2nc3ccccc3s2)cc1,44.8%,41%
COc1cccc(-c2cc3nc(-c4ccccc4)cc(N4CCN(C(=O)c5ccoc5)CC4)n3n2)c1,82%,73.8%
Cc1ccccc1-c1nc2sc3c(c2c(=O)n1N)CCCC3,44%,46%
COc1ccc2nc(NC(=O)c3ccccc3F)sc2c1,78.1%,73.8%
C/C(=N\NC(=O)c1ccc2c(c1)OCO2)c1ccco1,53.5%,57.3%
CC1(C)N=C(N)N=C(N)N1c1ccc(OCC(=O)Nc2ccccc2)c(Cl)c1,78.5%,82.3%
COc1cc(SC)ccc1C(=O)Nc1nccs1,83.3%,84.3%
O=C(Nc1ccc2c(c1)CCC2)c1ccccc1F,30.3%,36.4%
COc1ccc(C(=O)Nc2nnc(SCC(=O)NCc3ccco3)s2)c(OC)c1,65.7%,61.2%
O=C(NNC(=O)c1cc(OCC(F)(F)F)ccc1OCC(F)(F)F)c1cccc(C(F)(F)F)c1,50.6%,44.2%
O=C(/C=C/Nc1ccccc1F)c1ccc(Br)cc1,62.2%,59.5%
COc1cc(/C=C(/C#N)c2nc3ccccc3[nH]2)ccc1OCC(=O)Nc1ccccc1C,86%,97.8%
Cc1ccccc1-c1nnc(SCC(=O)Nc2cccnc2Cl)o1,68.8%,61%
CSc1nnc(NC(=O)c2nc(S(=O)(=O)Cc3ccccc3F)ncc2Cl)s1,80.3%,58.1%
COc1ccc(-c2cc(-c3ccccc3)c(C#N)c(S(C)=O)n2)cc1 (stereo unspecified),95.2%,99.2%
O=C(CCl)N1CCCC1c1ccc2c(c1)OCCO2 (stereo unspecified),95.6%,97.8%
CCc1nnc(NC(=O)CSc2nc(C)cc(C)c2C#N)s1,81.2%,80%

SMILES,activity [1],activity [2]
COc1cccc(Cn2c(NCc3cccnc3)nc3c2c(=O)n(C)c(=O)n3C)c1,79.5%,84.7%
CCc1ccc(NC(=O)c2cnn3ccccc23)cc1,59.4%,58.6%
CC(OC(=O)c1ccc(S(C)(=O)=O)c([N+](=O)[O-])c1)C(=O)NC1C2CC3CC(C2)CC1C3 (stereo unspecified),77.8%,97.9%
CCCCC(=O)Nc1cc(C)c2c(=O)oc3ccccc3c2n1,62.4%,56.6%
O=c1[nH]c(/C(=N\O)c2ccccc2)no1,88.8%,89.6%
COc1ccc(CCNc2cc(N3CCN(C(=O)c4ccccc4F)CC3)ccc2[N+](=O)[O-])cc1OC,73.7%,64.7%
COc1ccc(-c2cc3ccc(F)cc3cn2)cc1,66.5%,58.9%
COc1ccc(C=C2C=C(C(C)(C)C)C(=O)C(C(C)(C)C)=C2)cc1OC,93.4%,98.8%
C#Cc1ccc(NC(=O)C2(C)CCN2C(=O)Cc2ccc(-c3ccccc3)cc2)cc1 (stereo unspecified),94.4%,68.4%
Nc1cnnc(N/N=C\c2ccccc2)c1Cl,22.9%,19.8%
O=C1CN(C(=O)Cn2ncc(Cl)c(Cl)c2=O)c2ccccc2N1,99.4%,99.5%
O=C(Nc1nc2cc3c(cc2s1)OCCO3)c1cccs1,66.6%,64.6%
CCOc1cc(/C=N/N=C(/N)c2nonc2N)cc(Br)c1OCc1ccc(Cl)cc1,30.7%,37.3%
Cc1cccnc1NC(=S)NC(=O)c1cccs1,73.2%,66.8%
CNC(=O)c1cc(Oc2ccc(NC(=O)Nc3ccc(Cl)c(C(F)(F)F)c3)cc2)ccn1,88.9%,63.2%
OCC1OC(n2cnc3c(SCc4ccccc4)ncnc32)C(O)C1O (stereo unspecified),59.9%,67.1%
O=C(NOCc1ccccc1)c1ccc(Cl)cc1Cl,62.6%,55.5%
Cc1nn(-c2ccccc2Cl)c(Cl)c1/C=N/Nc1cccc(C(=O)O)c1,68.9%,62.9%
CCC(=O)Nc1cc2nn(-c3ccc(OC)cc3)nc2cc1C,62.5%,61.8%
CCOCc1nc(N)nc(N)c1-c1cccc(Cl)c1,46.8%,61.9%
CN(C)c1ccc(/C=N/NC(=O)c2ccco2)cc1,50.2%,31.4%
